# Inconclusive results are not listed. Calls of active or inactive are those of the source. Calls follow the shape of the dose curve; as a rule, active = well fitted curve in the direction sought with a large enough effect in the repeat runs; inconclusive = weak or mixed curves; inactive = no such curve, though single readings can be large; an effect the other way counts as inactive or inconclusive.
# System: not listed separately
# Assay: qHTS assay to identify small molecule agonists of the constitutive androstane receptor (CAR) signaling pathway - cell viability counter screen (AID 1224836); also: nearly all actives have a fitted effect of over 45% in size
# Settings: HepG2-CYP2B6-hCAR viability, CellTiter-Fluor, 23 h, PK11195 added to every well; series mostly up to 92.4 µM; viability change, negative = cytotoxic: at the top concentration
# In short: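 Using CellTiter-Fluor, viability of HepG2 cells harbouring hCAR and CYP2B6-2.2kb was measured following 23 h incubation with a 15-concentration compound series plus PK11195 (0.75 uM final).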
# % is scaled to controls: 0 for no effect and ±100 for the full control effect.
row,Structure (SMILES),"viability change, negative = cytotoxic"
1,Cc1cc2nc(N)sc2cc1C,-0.959% (inactive)
2,NNS(=O)(=O)c1ccc(Oc2ccc(S(=O)(=O)NN)cc2)cc1,2.55% (inactive)
3,CCN(CC)CCOc1ccc(Cc2ccccc2)cc1,-2.73% [at 42.5 µM] (inactive)
4,CC(C)=CCCC(C)CCOC=O (centres undefined),3.83% (inactive)
5,CCCCNc1cc(C(=O)O)cc(S(N)(=O)=O)c1Oc1ccccc1,5.95% [at 42.5 µM] (inactive)
6,CN(C)Cc1ccccc1,2.41% (inactive)

# System: not listed separately
# Assay: qHTS assay to identify small molecule antagonists of the constitutive androstane receptor (CAR) signaling pathway - cell viability counter screen (AID 1224837); also: nearly all actives have a fitted effect of over 45% in size
# Settings: HepG2-CYP2B6-hCAR viability, CellTiter-Fluor, 23 h, co-treated with 50 nM CITCO; series mostly up to 92.4 µM; activity change, negative = cytotoxicity: at the top concentration
# In short: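 Viability was measured with CellTiter-Fluor in a HepG2 line carrying stably transfected hCAR and a CYP2B6-2.2kb construct. Cells were exposed for 23 hr at 37 C to 15 compound concentrations with 50 nM CITCO as agonist.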
row,Structure (SMILES),"activity change, negative = cytotoxicity"
1,CC/C=C\CCOC(=O)CCCCC,-0.909% (inactive)
2,CCc1cc(Cl)c(OC)c(C(=O)NC[C@@H]2CCCN2CC)c1O,2.38% [at 42.5 µM] (inactive)
3,CCCN(CCC)C(=O)C(CCC(=O)O)NC(=O)c1ccccc1 (centres undefined),-3.11% [at 42.5 µM] (inactive)
4,O=c1[nH]cnc2c1ncn2[C@@H]1O[C@H](CO)[C@@H](O)[C@H]1O,4.52% [at 42.5 µM] (inactive)
5,CCOc1ccc(NS(=O)(=O)c2ccc(N)cc2)nn1,3.23% [at 42.5 µM] (inactive)
6,CCOC(=O)C1CC(=O)C(=C(O)C2CC2)C(=O)C1 (centres undefined),4.26% (inactive)
7,CC1=C(CC(=O)O)c2cc(F)ccc2/C1=C\c1ccc(S(C)(=O)=O)cc1,-7.24% [at 42.5 µM] (inactive)
8,Cc1ccc([N+](=O)[O-])cc1Cl,-0.747% (inactive)
9,CN(CC1(C)CCCO1)S(=O)(=O)c1ccc(Cl)c(S(N)(=O)=O)c1 (centres undefined),1.07% [at 42.5 µM] (inactive)
10,Cc1c[nH]c(=S)[nH]c1=O,6.95% (inactive)
11,FC(F)(F)C(F)(F)C(F)(F)C(F)(F)C(F)(F)C(F)(F)C(F)(F)C(F)(F)Br,0.178% [at 42.5 µM] (inactive)
12,CC(C)OC(C)C,-1.63% (inactive)
13,C=CCCCCCCCCO,5.16% (inactive)
14,Cc1nnc(SCC2=C(C(=O)O)N3C(=O)[C@@H](NC(=O)Cn4cnnn4)[C@H]3SC2)s1,6.5% [at 42.5 µM] (inactive)
15,CN(C)Cc1ccccc1,0.769% (inactive)

# Biological target: Nuclear receptor subfamily 1 group I member 3 (Homo sapiens) (UniProt Q14994)
# Sequence (Q14994 whole entry, looked up): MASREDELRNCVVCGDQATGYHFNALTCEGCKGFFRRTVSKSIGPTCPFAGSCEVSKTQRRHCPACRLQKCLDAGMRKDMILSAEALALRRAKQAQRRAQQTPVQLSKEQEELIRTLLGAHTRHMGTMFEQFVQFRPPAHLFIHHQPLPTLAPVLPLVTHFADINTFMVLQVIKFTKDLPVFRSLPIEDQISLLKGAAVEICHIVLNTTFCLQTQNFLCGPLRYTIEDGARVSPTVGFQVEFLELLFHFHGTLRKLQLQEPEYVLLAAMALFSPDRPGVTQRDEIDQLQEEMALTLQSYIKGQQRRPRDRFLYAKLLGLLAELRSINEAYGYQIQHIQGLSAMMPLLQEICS
# Assay: qHTS assay to identify small molecule antagonists of the constitutive androstane receptor (CAR) signaling pathway (AID 1224838);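 also: HepG2 cells stably expressing hCAR with CYP2B6 luciferase reporter stimulated by CITCO; nearly all actives have a fitted effect of over 40% in size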
# Settings: HepG2-CYP2B6-hCAR luciferase, CITCO-stimulated, 24 h; series mostly up to 92.4 µM; activity, negative = inhibition: at the top concentration
# In short: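 Antagonist mode used CITCO at a final 50 nM to activate CAR in human hepatoma HepG2 cells carrying stable hCAR and a 2.2 kb CYP2B6 promoter-luciferase construct. Compounds were tested at 15 concentrations over 24 h, with luminescence as the end point.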
row,Structure (SMILES),"activity, negative = inhibition"
1,CC(=O)Nc1ccc(C)c(Cl)c1,31.1% (inactive)
2,CC/C=C\CCOC(=O)CCCCC,-8.03% (inactive)
3,Nc1ccc(Oc2ccc(N)c(N)c2)cc1,177% (inactive)
4,CCc1cc(Cl)c(OC)c(C(=O)NC[C@@H]2CCCN2CC)c1O,48.1% [at 42.5 µM] (inactive)
5,CCCN(CCC)C(=O)C(CCC(=O)O)NC(=O)c1ccccc1 (centres undefined),-4.3% [at 42.5 µM] (inactive)
6,O=c1[nH]cnc2c1ncn2[C@@H]1O[C@H](CO)[C@@H](O)[C@H]1O,-19.4% [at 42.5 µM] (inactive)
7,CC(C)(CO)[C@@H](O)C(=O)NCCC(=O)O,2.43% (inactive)
8,CCN1CC(CCN2CCOCC2)C(c2ccccc2)(c2ccccc2)C1=O (centres undefined),-7.76% [at 42.5 µM] (inactive)
9,CCCCCCn1c(=O)c2c(ncn2C)n(C)c1=O,57.9% [at 42.5 µM] (inactive)
10,CCOC(=O)C1CC(=O)C(=C(O)C2CC2)C(=O)C1 (centres undefined),19.6% (inactive)
11,CC1=C(CC(=O)O)c2cc(F)ccc2/C1=C\c1ccc(S(C)(=O)=O)cc1,27.9% [at 42.5 µM] (inactive)
12,Cc1ccc([N+](=O)[O-])cc1Cl,13.8% (inactive)
13,O=C1CCCc2ccccc21,1.32% (inactive)
14,CC(C)C(=O)OC/C=C/c1ccccc1,24.5% (inactive)
15,Cc1c[nH]c(=S)[nH]c1=O,0.406% (inactive)
16,FC(F)(F)C(F)(F)C(F)(F)C(F)(F)C(F)(F)C(F)(F)C(F)(F)C(F)(F)Br,-7.95% [at 42.5 µM] (inactive)
17,CC(C)OC(C)C,-0.835% (inactive)
18,Cc1cc2c(s1)Nc1ccccc1N=C2N1CCN(C)CC1,26.4% [at 42.5 µM] (inactive)
19,O=C(Cl)c1cccc([N+](=O)[O-])c1,-3.01% (inactive)
20,COc1ccccc1OCC(O)COC(N)=O (centres undefined),-9.34% [at 42.5 µM] (inactive)
21,Cc1cc2nc(N)sc2cc1C,177% (inactive)
22,CCN(CC)CCOc1ccc(Cc2ccccc2)cc1,34.2% [at 42.5 µM] (inactive)
23,CC(C)=CCCC(C)CCOC=O (centres undefined),-22.2% (inactive)

# Reference: PubChem BioAssay (Tox21)
